Inhibition data for six compounds are collected here from ChEMBL document CHEMBL1961873, “Compounds: GSK PKIS; Assays: Nanosyn kinase panel” (2012).

In experiment [1] the target is T1, Serine/threonine-protein kinase Nek9 (Homo sapiens) (UniProt Q8TD19).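 Note: each value is a mean percent inhibition of NEK9.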
T1 sequence (whole entry): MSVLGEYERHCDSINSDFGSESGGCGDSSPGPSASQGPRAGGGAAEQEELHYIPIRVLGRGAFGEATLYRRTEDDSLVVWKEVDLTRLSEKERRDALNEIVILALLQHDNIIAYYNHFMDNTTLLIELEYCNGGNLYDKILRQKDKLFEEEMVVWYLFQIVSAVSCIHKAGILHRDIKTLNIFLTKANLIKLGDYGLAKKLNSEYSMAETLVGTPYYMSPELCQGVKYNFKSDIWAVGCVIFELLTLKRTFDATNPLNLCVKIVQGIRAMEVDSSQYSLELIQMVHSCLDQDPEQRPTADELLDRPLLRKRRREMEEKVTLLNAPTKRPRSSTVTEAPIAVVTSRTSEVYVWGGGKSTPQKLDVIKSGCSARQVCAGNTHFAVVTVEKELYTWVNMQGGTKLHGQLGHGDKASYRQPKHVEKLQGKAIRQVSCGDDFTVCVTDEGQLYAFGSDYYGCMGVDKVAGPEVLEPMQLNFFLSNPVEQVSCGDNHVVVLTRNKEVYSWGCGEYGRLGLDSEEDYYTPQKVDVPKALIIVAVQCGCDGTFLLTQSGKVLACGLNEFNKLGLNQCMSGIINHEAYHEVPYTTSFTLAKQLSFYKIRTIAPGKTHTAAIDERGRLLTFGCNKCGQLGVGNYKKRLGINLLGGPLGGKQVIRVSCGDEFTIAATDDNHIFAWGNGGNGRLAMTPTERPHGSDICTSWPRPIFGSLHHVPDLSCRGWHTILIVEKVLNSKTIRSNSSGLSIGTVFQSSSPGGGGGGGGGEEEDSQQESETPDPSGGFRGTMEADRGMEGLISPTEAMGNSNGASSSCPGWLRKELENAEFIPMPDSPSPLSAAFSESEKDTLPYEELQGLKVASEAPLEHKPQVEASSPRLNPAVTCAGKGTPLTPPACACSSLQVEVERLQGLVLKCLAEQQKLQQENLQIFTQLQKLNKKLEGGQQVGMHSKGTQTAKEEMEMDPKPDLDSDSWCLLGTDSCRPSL
To be noted: at 1 µM.

For experiment [2], the target named is Serine/threonine-protein kinase PLK1 (Homo sapiens) (UniProt P53350). To be noted: at 0.1 µM.
The target is the same in experiment [3]. As to conditions: at 1 µM.
Experiment [4] concerns the target T2, Dual specificity protein kinase TTK (Homo sapiens) (UniProt P33981).
T2 sequence (whole entry): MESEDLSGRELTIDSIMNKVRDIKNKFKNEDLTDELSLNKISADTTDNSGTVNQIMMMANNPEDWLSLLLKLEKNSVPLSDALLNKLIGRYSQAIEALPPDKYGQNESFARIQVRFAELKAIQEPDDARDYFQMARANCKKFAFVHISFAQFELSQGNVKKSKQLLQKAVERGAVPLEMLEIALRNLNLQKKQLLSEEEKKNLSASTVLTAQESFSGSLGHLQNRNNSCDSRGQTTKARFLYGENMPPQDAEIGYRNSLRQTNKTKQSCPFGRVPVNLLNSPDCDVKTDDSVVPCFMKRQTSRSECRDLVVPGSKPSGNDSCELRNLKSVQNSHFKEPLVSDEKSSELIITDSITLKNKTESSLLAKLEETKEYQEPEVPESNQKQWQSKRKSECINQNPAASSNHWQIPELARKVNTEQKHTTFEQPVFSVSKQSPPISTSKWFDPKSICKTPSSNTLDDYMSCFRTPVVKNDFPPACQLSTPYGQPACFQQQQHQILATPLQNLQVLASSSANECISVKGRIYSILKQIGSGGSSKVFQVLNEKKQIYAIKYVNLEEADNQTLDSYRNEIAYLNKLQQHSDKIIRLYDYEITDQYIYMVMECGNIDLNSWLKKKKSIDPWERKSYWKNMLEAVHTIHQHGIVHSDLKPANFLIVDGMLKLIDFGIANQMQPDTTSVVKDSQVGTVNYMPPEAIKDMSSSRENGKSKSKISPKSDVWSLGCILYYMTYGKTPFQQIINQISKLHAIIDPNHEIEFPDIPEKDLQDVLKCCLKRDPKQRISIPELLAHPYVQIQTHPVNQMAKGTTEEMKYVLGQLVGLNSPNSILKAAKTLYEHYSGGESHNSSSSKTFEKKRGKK
To be noted: at 0.1 µM.

For experiment [5], the system named is T3, Receptor-type tyrosine-protein kinase FLT3 (Homo sapiens), P36888 [D835Y].
T3 sequence (whole entry): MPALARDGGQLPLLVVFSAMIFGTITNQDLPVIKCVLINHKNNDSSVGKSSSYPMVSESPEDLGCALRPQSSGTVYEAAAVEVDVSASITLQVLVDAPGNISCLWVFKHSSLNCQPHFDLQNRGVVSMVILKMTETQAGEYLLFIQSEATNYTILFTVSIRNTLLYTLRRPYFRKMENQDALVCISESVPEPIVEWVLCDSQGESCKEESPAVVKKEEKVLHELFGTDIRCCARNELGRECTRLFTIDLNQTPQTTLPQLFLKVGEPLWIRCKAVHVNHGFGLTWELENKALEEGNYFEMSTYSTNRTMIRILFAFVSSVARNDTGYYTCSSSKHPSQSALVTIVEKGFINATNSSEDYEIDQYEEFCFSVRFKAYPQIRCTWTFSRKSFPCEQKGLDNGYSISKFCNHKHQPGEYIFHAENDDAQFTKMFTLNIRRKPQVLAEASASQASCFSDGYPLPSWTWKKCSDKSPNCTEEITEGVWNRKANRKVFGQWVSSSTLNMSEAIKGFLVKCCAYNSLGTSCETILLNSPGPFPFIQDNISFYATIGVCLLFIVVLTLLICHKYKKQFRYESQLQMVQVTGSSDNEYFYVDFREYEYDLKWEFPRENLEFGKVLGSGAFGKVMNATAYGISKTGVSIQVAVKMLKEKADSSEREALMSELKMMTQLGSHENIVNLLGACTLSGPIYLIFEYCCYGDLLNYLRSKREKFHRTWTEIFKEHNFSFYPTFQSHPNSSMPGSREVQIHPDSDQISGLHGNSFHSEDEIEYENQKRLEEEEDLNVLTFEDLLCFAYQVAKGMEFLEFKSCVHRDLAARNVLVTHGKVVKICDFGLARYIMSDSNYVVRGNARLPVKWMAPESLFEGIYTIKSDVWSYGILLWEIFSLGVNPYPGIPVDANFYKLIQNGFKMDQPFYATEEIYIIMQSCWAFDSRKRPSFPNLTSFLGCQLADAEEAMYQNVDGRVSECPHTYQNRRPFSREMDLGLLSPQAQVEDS
As to conditions: at 1 µM.

Experiment [6] has as its target Vascular endothelial growth factor receptor 3 (Homo sapiens) (UniProt P35916). As to conditions: at 0.1 µM.
For experiment [7] the target is unchanged. To be noted: at 1 µM.
For experiment [8], the target named is Macrophage colony-stimulating factor 1 receptor (Homo sapiens) (UniProt P07333). As to conditions: at 0.1 µM.
Experiment [9] shares this target. To be noted: at 1 µM.
Experiment [10] deals with Tyrosine-protein kinase Fyn (Homo sapiens) (UniProt P06241). As to conditions: at 0.1 µM.
Experiment [11] shares this target. As to conditions: at 1 µM.
Experiment [12] deals with Tyrosine-protein kinase HCK (Homo sapiens) (UniProt P08631). To be noted: at 0.1 µM.
Experiment [13] shares this target. As to conditions: at 1 µM.
Experiment [14] has as its target Insulin-like growth factor 1 receptor (Homo sapiens) (UniProt P08069). As to conditions: at 0.1 µM.
Experiment [15] has the same target. As to conditions: at 1 µM.
Experiment [16] concerns the target Insulin receptor (Homo sapiens) (UniProt P06213). To be noted: at 0.1 µM.
Experiment [17] has the same target. As to conditions: at 1 µM.
Experiment [18] deals with Insulin receptor-related protein (Homo sapiens) (UniProt P14616). To be noted: at 0.1 µM.
Experiment [19] has the same target. As to conditions: at 1 µM.
Experiment [20] deals with T4, Tyrosine-protein kinase ITK/TSK (Homo sapiens) (UniProt Q08881).
T4 sequence (whole entry): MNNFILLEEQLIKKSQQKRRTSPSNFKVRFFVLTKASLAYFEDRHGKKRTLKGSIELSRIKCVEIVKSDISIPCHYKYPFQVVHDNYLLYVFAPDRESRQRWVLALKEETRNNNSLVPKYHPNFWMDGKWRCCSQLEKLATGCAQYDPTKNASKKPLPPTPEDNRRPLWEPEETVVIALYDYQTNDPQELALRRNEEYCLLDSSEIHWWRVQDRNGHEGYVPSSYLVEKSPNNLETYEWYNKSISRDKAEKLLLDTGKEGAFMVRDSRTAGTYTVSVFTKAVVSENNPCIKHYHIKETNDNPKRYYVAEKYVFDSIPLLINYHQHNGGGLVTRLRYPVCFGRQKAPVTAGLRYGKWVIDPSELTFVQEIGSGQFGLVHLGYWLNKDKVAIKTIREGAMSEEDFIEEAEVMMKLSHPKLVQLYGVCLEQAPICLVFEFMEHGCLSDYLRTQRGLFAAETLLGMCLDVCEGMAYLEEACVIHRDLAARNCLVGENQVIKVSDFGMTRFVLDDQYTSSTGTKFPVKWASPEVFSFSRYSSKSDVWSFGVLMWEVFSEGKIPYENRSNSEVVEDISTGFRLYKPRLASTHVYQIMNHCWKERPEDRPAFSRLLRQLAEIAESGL
To be noted: at 0.1 µM.

Sequence of Tyrosine-protein kinase HCK (Homo sapiens) (P08631 2-526 limits assumed): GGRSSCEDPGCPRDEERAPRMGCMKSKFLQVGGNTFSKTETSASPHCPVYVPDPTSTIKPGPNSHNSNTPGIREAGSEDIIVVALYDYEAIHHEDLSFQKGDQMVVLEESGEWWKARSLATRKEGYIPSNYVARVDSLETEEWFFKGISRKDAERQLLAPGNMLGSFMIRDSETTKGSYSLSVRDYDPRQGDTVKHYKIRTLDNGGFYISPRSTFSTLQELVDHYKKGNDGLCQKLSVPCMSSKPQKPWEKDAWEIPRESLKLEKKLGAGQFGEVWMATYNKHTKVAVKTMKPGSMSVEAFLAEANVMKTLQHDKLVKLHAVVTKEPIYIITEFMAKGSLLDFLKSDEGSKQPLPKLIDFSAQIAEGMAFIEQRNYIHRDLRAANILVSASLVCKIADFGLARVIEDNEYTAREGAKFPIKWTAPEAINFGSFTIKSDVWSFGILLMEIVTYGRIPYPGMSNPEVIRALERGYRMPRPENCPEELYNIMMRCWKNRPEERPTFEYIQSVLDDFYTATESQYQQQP
Sequence of Macrophage colony-stimulating factor 1 receptor (Homo sapiens) (P07333 whole entry): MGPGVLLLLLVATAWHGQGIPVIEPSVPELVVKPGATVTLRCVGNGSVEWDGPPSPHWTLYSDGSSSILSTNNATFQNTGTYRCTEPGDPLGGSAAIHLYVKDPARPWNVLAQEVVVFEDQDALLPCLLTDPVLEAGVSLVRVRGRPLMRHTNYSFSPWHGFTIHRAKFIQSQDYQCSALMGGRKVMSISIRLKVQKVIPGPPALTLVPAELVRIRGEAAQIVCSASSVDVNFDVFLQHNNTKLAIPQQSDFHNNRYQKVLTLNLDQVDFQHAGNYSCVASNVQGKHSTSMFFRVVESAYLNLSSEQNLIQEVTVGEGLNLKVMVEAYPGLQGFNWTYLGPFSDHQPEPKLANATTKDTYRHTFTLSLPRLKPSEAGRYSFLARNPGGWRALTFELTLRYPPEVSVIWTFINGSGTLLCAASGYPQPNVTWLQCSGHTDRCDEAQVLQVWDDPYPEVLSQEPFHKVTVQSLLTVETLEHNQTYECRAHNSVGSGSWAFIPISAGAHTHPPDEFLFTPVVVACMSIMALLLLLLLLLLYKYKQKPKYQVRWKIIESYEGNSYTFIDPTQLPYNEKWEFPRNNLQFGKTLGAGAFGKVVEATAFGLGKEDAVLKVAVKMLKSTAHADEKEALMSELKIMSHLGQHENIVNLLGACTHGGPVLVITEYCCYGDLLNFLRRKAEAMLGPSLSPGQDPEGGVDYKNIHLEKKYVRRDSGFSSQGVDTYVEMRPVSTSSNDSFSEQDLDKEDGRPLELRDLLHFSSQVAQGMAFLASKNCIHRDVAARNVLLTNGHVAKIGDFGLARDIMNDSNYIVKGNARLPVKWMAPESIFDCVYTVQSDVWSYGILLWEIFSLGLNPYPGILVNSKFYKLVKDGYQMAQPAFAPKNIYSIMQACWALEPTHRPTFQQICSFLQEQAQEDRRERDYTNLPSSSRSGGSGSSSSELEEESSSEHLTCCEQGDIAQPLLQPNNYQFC
Sequence of Vascular endothelial growth factor receptor 3 (Homo sapiens) (P35916 whole entry): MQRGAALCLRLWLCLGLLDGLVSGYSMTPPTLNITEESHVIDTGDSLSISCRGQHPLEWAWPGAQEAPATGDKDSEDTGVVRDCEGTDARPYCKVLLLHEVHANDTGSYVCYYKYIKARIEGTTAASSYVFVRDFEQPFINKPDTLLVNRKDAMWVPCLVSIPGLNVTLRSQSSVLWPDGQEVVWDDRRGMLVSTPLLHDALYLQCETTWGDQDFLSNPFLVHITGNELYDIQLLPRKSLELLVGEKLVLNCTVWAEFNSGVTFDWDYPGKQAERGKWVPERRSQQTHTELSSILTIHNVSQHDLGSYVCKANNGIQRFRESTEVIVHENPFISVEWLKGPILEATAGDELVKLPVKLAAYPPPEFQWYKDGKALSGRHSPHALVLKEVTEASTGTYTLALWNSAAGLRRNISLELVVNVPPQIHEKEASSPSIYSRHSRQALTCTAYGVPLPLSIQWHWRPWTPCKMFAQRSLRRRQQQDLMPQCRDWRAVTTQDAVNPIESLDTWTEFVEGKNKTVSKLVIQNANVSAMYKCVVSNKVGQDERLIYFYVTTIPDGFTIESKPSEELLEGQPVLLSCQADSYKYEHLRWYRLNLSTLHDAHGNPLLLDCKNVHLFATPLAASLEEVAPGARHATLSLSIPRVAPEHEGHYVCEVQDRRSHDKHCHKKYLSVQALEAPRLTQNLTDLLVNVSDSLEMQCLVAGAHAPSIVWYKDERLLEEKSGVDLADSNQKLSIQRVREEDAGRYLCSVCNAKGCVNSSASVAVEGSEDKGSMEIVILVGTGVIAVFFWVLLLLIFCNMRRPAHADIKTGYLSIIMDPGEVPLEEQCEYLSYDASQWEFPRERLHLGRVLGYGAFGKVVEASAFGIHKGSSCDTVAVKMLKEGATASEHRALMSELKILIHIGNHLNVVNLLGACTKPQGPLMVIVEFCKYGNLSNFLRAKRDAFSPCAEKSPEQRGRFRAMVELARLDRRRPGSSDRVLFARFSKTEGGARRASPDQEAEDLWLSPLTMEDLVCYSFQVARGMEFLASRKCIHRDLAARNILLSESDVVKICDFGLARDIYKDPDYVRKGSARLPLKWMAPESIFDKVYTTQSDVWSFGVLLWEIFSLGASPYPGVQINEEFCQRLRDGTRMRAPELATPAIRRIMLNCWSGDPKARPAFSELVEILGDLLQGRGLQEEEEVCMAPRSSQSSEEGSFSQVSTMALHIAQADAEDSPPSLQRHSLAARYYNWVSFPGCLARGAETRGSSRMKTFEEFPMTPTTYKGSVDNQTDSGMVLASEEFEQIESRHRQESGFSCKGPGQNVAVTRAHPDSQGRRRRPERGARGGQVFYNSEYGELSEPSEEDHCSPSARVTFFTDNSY
Sequence of Tyrosine-protein kinase Fyn (Homo sapiens) (P06241 2-537 limits assumed): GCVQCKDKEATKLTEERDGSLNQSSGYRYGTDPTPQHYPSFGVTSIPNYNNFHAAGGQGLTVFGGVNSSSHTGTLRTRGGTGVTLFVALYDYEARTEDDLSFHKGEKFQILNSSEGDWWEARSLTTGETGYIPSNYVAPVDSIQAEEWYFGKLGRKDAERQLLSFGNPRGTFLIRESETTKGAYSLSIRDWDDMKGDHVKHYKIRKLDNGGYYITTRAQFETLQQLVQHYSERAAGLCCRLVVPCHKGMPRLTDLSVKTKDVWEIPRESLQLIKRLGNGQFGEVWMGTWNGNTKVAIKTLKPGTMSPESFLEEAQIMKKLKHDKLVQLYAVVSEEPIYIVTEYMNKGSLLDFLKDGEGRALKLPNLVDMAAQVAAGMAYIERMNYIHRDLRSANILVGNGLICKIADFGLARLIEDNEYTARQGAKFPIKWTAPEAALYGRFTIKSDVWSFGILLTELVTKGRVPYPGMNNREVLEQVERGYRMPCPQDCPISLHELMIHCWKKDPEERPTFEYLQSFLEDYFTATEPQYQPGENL
Sequence of Insulin receptor-related protein (Homo sapiens) (P14616 27-742 limits assumed): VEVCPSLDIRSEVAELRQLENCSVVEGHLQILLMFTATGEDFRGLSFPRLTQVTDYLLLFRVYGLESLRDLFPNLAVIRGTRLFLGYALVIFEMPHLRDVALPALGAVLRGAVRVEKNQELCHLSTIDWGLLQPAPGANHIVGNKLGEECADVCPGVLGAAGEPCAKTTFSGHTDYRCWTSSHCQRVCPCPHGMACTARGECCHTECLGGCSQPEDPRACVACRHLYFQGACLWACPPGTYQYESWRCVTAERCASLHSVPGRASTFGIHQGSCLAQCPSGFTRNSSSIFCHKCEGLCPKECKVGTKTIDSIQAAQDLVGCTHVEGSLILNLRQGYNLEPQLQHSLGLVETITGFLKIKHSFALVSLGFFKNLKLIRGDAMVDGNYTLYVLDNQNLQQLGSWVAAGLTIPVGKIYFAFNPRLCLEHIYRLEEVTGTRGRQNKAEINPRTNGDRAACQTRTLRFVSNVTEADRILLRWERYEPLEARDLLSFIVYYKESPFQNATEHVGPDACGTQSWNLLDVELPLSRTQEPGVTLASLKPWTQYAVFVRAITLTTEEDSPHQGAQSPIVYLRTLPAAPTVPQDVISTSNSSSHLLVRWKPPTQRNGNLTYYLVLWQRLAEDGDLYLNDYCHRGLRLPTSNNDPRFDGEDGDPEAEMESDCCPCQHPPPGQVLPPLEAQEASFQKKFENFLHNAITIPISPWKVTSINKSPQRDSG
Sequence of Insulin receptor-related protein (Homo sapiens) (P14616 747-1297 limits assumed): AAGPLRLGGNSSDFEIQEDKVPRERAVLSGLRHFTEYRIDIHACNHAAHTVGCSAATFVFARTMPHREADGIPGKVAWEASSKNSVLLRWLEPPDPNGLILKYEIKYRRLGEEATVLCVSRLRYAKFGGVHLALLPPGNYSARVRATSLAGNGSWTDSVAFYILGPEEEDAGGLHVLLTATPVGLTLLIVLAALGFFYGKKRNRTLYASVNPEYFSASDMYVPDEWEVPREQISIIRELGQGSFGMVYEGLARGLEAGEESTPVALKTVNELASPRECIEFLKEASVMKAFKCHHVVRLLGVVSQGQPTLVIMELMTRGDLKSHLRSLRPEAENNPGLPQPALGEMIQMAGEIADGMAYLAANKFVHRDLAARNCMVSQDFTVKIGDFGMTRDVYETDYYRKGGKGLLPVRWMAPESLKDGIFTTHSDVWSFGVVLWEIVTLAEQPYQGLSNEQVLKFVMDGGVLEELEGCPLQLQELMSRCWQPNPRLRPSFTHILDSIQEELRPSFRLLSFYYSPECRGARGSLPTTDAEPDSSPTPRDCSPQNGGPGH

Regarding `COc1cccc(/C=N/Nc2ncnc3c2cnn3-c2cccc(OC)c2)c1`, the inhibition in [1] was 11.2%; in [2] it was 5.9%; in experiment [3] it was 5.49%; in experiment [4], 7.19%; in experiment [5], 7.24%; in [6], 1.81%. Also, the inhibition was -0.55% in experiment [7]; 1.79% in [8]; 6.37% in experiment [9]; 2.39% in experiment [10]; 7.98% in [11]; 4.96% in experiment [12]. The inhibition is 6.95% in experiment [13]; 2.01% in experiment [14]; 1.32% in experiment [15]; 6.27% in experiment [16]; 3.35% in [17]; 1.18% in experiment [18]. In addition, the inhibition in [19] amounted to 1.31%; in experiment [20] it was 0.35%.

On to `COc1ccc2cc(-c3c(-c4ccncc4)nc(-c4ccc(S(C)(=O)=O)cc4C)n3C)ccc2c1`, for which the inhibition was 18.2% in [1]; 4.66% in experiment [2]; 4.49% in experiment [3]; 11.5% in experiment [4]; -2.55% in experiment [5]; 4.4% in [6]. The inhibition in experiment [7] was 10.1%; in experiment [8], 0.81%; in experiment [9], -1.08%; in experiment [10], 1.95%; in [11], 7.37%; in [12], 5.89%. Moreover, the inhibition in [13] was 13.1%; in experiment [14] it was 4.23%; in [15], 3.79%; in experiment [16] it was 7.46%; in experiment [17], 5.18%; in experiment [18], 2.39%. Further, the inhibition turned out to be 2.25% in [19] and 1.82% in [20].

`NS(=O)(=O)c1ccc(Nc2cc(-c3ccc(O)c(F)c3)n[nH]2)cc1`: the inhibition is 2.31% in experiment [1]; -1.16% in experiment [2]; -3.09% in [3]; -2.03% in experiment [4]; 34.1% in experiment [5]; 0.48% in experiment [6]. The inhibition in experiment [7] was 16.5%; in experiment [8], 0.43%; in experiment [9] it was 23.6%; in experiment [10] it was 0.43%; in experiment [11] it was 9.16%; in experiment [12], 0.38%. Further, the inhibition was 11.1% in [13]; -1.39% in experiment [14]; -0.67% in [15]; -3.62% in experiment [16]; 2.77% in [17]; -4.66% in experiment [18]. Further, the inhibition in experiment [19] was -2.36%; in experiment [20], 0.74%.

As to `NS(=O)(=O)c1ccc(N/N=C2\C(=O)Nc3ccc(C(=O)NCCCn4ccnc4)cc32)cc1`, the inhibition in experiment [1] is 19%; in experiment [2] it was 6.29%; in experiment [3], 4.25%; in [4] it was 37.3%; in experiment [5] it was 32.9%; in [6], 4.15%. In addition, the inhibition in experiment [7] came to 26.7%; in experiment [8] it was 2.86%; in experiment [9], 6.33%; in experiment [10], 2.07%; in experiment [11], 19.2%; in experiment [12], 5.3%. In addition, the inhibition worked out at 17.8% in experiment [13]; 2.13% in experiment [14]; 3.17% in experiment [15]; 6.3% in experiment [16]; 6.66% in experiment [17]; 2.1% in experiment [18]. Further, the inhibition amounted to 3.71% in experiment [19] and 1.19% in experiment [20].

Take `CCc1cccc(CC)c1/C=C/c1cncc(C(=O)NC)c1`: the inhibition in experiment [1] is -1.94%; in experiment [2], 1.32%; in experiment [3], 1.99%; in [4], 3.43%; in [5], 4.06%; in experiment [6] it was 1.11%. Besides, the inhibition in [7] was 2.42%; in experiment [8] it was -1.63%; in [9] it was 6.91%; in [10] it was 3.51%; in experiment [11], 3.44%; in experiment [12] it was 5.19%. The inhibition in [13] was 10%; in experiment [14], 3.36%; in experiment [15], 3.86%; in [16], 1.7%; in [17], 1.65%; in experiment [18], 5.5%. Also, the inhibition amounted to 2.06% in experiment [19] and 0.83% in experiment [20].

On to `CN(C)CCOc1ccc(-c2cc(-c3ccc4c(c3)CCC4=NO)c(-c3ccncc3)o2)cc1`, for which the inhibition in [1] is -0.58%; in experiment [2], 1.65%; in experiment [3], -0.86%; in experiment [4] it was 1.31%; in [5], -3.1%; in experiment [6], -0.84%. Further, the inhibition in experiment [7] was -0.94%; in experiment [8] it was -3.24%; in experiment [9], -0.1%; in experiment [10], 1.29%; in experiment [11], 8%; in experiment [12] it was -2.29%. Also, the inhibition in experiment [13] is 2.91%; in [14], -3.2%; in experiment [15], 0.2%; in [16], 3.17%; in experiment [17], 1.94%; in experiment [18], -1.33%. The inhibition in [19] was -1.94%; in experiment [20] it was -1.36%.
